# Over roughly 110,000 compounds, “z-score” has its median near -0.1; the highest 2% begin near 2. The entries come from a sample that favours the highest values as a whole. The source made the active and inactive calls.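 The calls were made as follows: active = z-score in the third read window above 3 or below -3; inactive = the rest.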
# Target: Metabotropic glutamate receptor 8 (Rattus norvegicus) (UniProt P70579)
# Experiment: rat mGluR8 modulators via GIRK flux, primary screen, cell-based, thallium flux, HTS (AID 488969)
# Details: HEK293 rat mGluR8, GIRK (G protein-gated inwardly rectifying potassium channel) thallium flux, FluoZin2; at 10 µM; stronger effect = higher value; submaximal glutamate (EC20) added with thallium
# Chain of Metabotropic glutamate receptor 8 (Rattus norvegicus) (P70579 whole entry, looked up): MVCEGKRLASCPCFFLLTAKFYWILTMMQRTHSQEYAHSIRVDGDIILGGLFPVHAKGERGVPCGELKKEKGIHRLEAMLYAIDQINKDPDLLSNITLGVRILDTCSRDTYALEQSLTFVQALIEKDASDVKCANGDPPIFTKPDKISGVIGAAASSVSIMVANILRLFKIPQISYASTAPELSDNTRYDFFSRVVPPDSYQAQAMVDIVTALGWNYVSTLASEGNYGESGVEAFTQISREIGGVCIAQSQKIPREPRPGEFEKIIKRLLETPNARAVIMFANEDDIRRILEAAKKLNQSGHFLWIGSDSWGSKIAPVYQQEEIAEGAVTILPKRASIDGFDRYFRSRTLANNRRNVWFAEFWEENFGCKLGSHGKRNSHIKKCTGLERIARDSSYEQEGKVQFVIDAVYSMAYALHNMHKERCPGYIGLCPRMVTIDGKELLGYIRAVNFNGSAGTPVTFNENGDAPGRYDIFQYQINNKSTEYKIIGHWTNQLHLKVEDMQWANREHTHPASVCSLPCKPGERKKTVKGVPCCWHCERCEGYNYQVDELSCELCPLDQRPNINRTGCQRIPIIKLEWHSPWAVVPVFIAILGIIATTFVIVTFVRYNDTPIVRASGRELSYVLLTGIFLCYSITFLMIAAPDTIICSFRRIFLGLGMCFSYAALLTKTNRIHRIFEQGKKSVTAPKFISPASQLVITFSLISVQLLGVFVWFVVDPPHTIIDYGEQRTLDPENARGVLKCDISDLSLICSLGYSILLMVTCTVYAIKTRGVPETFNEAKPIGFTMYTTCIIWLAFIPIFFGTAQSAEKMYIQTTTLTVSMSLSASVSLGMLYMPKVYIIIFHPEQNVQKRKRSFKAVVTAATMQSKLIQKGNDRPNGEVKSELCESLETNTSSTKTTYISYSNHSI
row,SMILES,z-score
1,CC(=O)Nc1ccc(S(=O)(=O)NC2(C(F)(F)F)NC(=O)N(C3CCCCC3)C2=O)cc1 (stereo not given),-0.0965
2,CCn1cc(C(=O)Nc2nnc(C)s2)c(=O)c2cc(F)c(N3CCN(C(=O)c4ccco4)CC3)cc21,-0.178
3,Clc1ccc(OCc2cc(-c3ccccc3)no2)c(Cl)c1,-0.0969
4,Cc1ccc(S(=O)(=O)N2CCCCC2)cc1NC(=O)CSc1ccc2c(c1)OCCO2,-0.361
5,CC(Oc1ccccc1)C(=O)NC1CCN(Cc2ccccc2)CC1 (stereo not given),-2.68
6,CCC1CCCCN1CC(=O)c1c(C)[nH]c2ccccc12 (stereo not given),-0.699
7,Cc1sc(NC(=O)c2ccc(Br)s2)c(C(N)=O)c1C,0.0217
8,O=C(CCC1CCCC1)N1CCN(C(=O)c2ccco2)CC1,2.43
9,CCOC(=O)c1ccc(N2C(=O)C3ON(c4ccccc4)C(c4ccco4)C3C2=O)cc1 (stereo not given),-0.354
10,O=C(c1ccc2snnc2c1)N1CCN(c2ccccn2)CC1,-0.329
11,O=C(/C=C/c1ccc(Br)cc1)c1ccco1,-0.0794
12,Cc1ccc(N=Nc2c(O)n(CN3CCOCC3)c3ccccc23)cc1,-0.152
13,CCOc1cc(/C=C2/NC(=O)N(CC(=O)Nc3cccc(C)c3)C2=O)ccc1O,-0.784
14,Cc1cccc(C)c1NC(=O)CSc1nc(COc2ccccc2)nc2ccccc12,0.755
15,O=C1c2ccccc2C(Nc2ccc(S(=O)(=O)N3CCOCC3)cc2)N1c1ccccn1 (stereo not given),-0.244
16,O=C(c1ccccc1)N1CCN(Cc2ccccc2)CC1,-0.853
17,Cc1ccc2c(c1)N(Cc1ccncc1)C(=O)C(C)O2 (stereo not given),0.33
18,Cc1cc(NC(=O)CSc2nc(C3CC3)nc3sc(C)c(C)c23)no1,12.4 (active)
19,COc1ccc(N2CCN(C(=O)c3cccc(N4C(=O)C5CC=CC(C)C5C4=O)c3)CC2)cc1 (stereo not given),-0.43
20,CCCCN(C)C1=Nc2cccc3cccc1c23,3.17 (active)
21,Cc1ccc(-n2nnnc2SC(C)C(=O)NCC(=O)Nc2ccc(F)c(F)c2F)c(C)c1 (stereo not given),-0.287
22,COc1ccc2cc(Br)ccc2c1CC(=O)NC(C)(C)C,-0.349
23,COc1ccc2nc(NC(=O)c3cccc(-c4cc5ccccc5oc4=O)c3)sc2c1,0.372
24,CC1C/C(=N/N=C2/NC(=O)CS2)CC(C)(C)C1 (stereo not given),-0.18
25,Cc1nc(NC(=O)c2ccc(Cl)cc2)sc1-c1csc(Nc2cccc(F)c2)n1,-0.184

row,SMILES,z-score
1,CCCCNC(=O)/C(C#N)=C/c1ccc(-c2ccc(S(=O)(=O)N3CCOCC3)cc2)o1,0.164
2,Cc1cc(C)c2nc(NC(=O)c3ccc(OCC4CCCO4)cc3)sc2c1 (stereo not given),-0.201
3,CC1(C)CC(=O)C(C=Nc2ccccc2Sc2ccccc2)=C(O)C1,-0.747
4,O=C(N/N=C/c1ccco1)c1ccncc1,0.0764
5,COc1ccc(Cl)cc1C(=O)CSc1nnnn1C1CCCC1,7.32 (active)
6,Cc1cc([N+](=O)[O-])c2[nH]c(C(=O)N/N=C/c3ccccc3C(=O)O)c(-c3ccccc3)c2c1,-0.455
7,N/C(Cc1cccs1)=N\OC(=O)COc1ccccc1,-1.06
8,COc1ccc(NC2=NC(=S)N(c3cccc(C)c3)C23CCCCC3)cc1,1.22
9,COc1ccccc1OCC(=O)NNC(=S)NC(=O)c1ccco1,0.0517
10,O=C(COc1ccccc1Cl)NC(=S)N1CCc2ccccc21,12.1 (active)
11,COC(=O)c1ccc(C(=O)OC)c(NC(=O)COC(=O)CC2CC3CCC2C3)c1 (stereo not given),-0.338
12,Cc1ccc(S(=O)(=O)N2CCOCC2)c2nsnc12,-0.358
13,CCNc1nnc(-c2ccc(C)cc2)o1,2.74
14,CCn1cnc2sc(C(=O)Nc3ccc4c(c3)OCO4)c(C)c2c1=O,-0.145
15,CCn1c(C)cc(/C=C2/SC(=S)NC2=O)c1C,0.271
16,Cc1cc(Cl)ccc1NC(=S)NCc1ccccc1Cl,0.000558
17,O=C(CSc1nc2ccccc2c(=O)n1-c1ccccc1)N1CCCC1,-0.689
18,Cc1ccc(NC(=S)NNc2ncc(C(F)(F)F)cc2Cl)c(C)c1,2.04
19,O=C(Nc1ccc(F)cc1)N1CCN(c2ccc3nnc(-c4ccc(F)cc4)n3n2)CC1,-1.17
20,S=C(NC12CC3CC(CC(C3)C1)C2)N1CCCC1,-0.0857
21,N/C(COc1cccc(C(F)(F)F)c1)=N\NC(=O)c1cccnc1Oc1ccccc1,-0.285
22,N#CC1(P(=O)(c2ccccc2)c2ccccc2)CC1,-0.0596
23,Nc1nc2n(n1)C(c1ccco1)CC(c1ccc(F)cc1)N2 (stereo not given),0.268
24,Cc1nc2nc(-c3ccco3)[nH]n2c(=O)c1Cc1ccccc1,-1.16
25,COc1ccc(OC)c(C(=O)COC(=O)C2CC3CCCC(C2)C3=O)c1 (stereo not given),1.3

row,SMILES,z-score
1,O=C(CCSc1ccc(Cl)cc1)N1CCOCC1,-0.207
2,CCn1c(O)c(N=NC2=NC(=O)CS2)c2ccccc21,0.217
3,O=C(NC1CCCc2ccccc21)c1cccc(S(=O)(=O)N2CCN(c3ccccc3)CC2)c1 (stereo not given),2.28
4,CNc1nc(OCC(F)(F)F)nc(N2CCN(C34CC5CC(CC(C5)C3)C4)CC2)n1,0.418
5,Cc1cnc(NC(=O)COc2ccccc2Cl)s1,3.06 (active)
6,CC1CN(Cc2cc(=O)[nH]c(C3CC3)n2)CC(C)O1 (stereo not given),-0.155
7,Nc1nc2n(n1)C(c1ccco1)CC(c1ccc(Cl)c(Cl)c1)N2 (stereo not given),2.38
8,Fc1cc(F)c2nc(N3CCCCC3)sc2c1,-0.14
9,COc1ccc(C(=O)Nn2cnnc2)cc1,-0.00169
10,COc1ccc(CNC(=O)COC(=O)[C@H](Cc2c[nH]c3ccccc23)NC(=O)c2cccs2)cc1,0.0349
11,CCSc1nnc(NC(=O)NC(CC)(C(F)(F)F)C(F)(F)F)s1,3.86 (active)
12,COc1ccc(C(=O)NC(=S)Nc2ccccc2F)cc1,0.595
13,CCOC(=O)c1oc2ccccc2c1NC(=O)COc1ccc(F)cc1,-0.456
14,Nc1c(C(O)(C(F)(F)F)C(F)(F)F)cc(C(O)(C(F)(F)F)C(F)(F)F)c2ccccc12,0.066
15,CNC(=O)CSc1nc2c(c(=O)n(C)c(=O)n2C)n1Cc1ccc(C)cc1,2.07
16,CCOc1ccc(C(F)(F)F)cc1NC(=O)COc1ccc(C(F)(F)F)cc1[N+](=O)[O-],-0.107
17,O=c1c2ccc(Cl)cc2nc(-c2cccc(C(F)(F)F)c2)n1O,10.9 (active)
18,O=C(NC(=S)Nc1cccc(NC(=O)c2ccccc2)c1)c1cccc([N+](=O)[O-])c1,-0.0765
19,CCc1ccc(C(C)NC(=O)c2cc(C)oc2C)cc1 (stereo not given),-0.386
20,O=C(O)CSc1nnnn1-c1ccc2c(c1)OCCO2,-0.0806
21,CCOC(=O)N1CCN(c2cc3[nH]c(=S)[nH]c3cc2F)CC1,-0.482
22,O=C(CSc1nnc(CNC(=O)c2ccco2)o1)c1ccccc1,0.135
23,Cc1ccc(OCC(=O)NC(=S)Nc2cccc(NC(=O)c3ccc(Cl)cc3Cl)c2)cc1,0.148
24,Oc1[nH]c2c(Cl)cc(Cl)cc2c1N=NC(=S)NCC1CCCO1 (stereo not given),7.5 (active)
25,CCc1cccc2c(C(=O)COC(=O)c3ccc(O)cc3)c[nH]c12,-0.12

# From PubChem BioAssay AID488969 (Vanderbilt High Throughput Screening Facility, 2010)
